This is a sample that favours compounds with a hit; in the whole collection about 10% have one here.
FLuc inh-1 = Firefly luciferase inhibition profiling of diverse chemical library using quantitative high-throughput screening; Luciferin 4-monooxygenase (Photinus pyralis), P08659; purified P. pyralis luciferase, luminescence, biochemical; Potency, µM (highest dose often 115 µM), hits mostly inhibitors; 76,000 compounds, 2.5% hits; AID 1347043, 2019; also: % is scaled to controls: 0 for no effect and ±100 for the full control effect; nearly all actives have a fitted effect of over 65% in size
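Purified P. pyralis luciferase (10nM final) in 50mM Tris acetate pH 7.5, 10mM Mg acetate, 0.01% Tween-20, 0.05% BSA with 10uM D-luciferin and 10uM ATP. Compounds titrated qHTS. Luminescence imaged on CCD.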
NPR1 antag = Natriuretic polypeptide receptor (hNpr1) antagonism - Primary qHTS. Atrial natriuretic peptide receptor 1 (Homo sapiens), P16066. HEK293 hNpr1 GloSensor cGMP, ANP-stimulated luminescence. Potency, µM (series often up to 46.3 µM), for the others: at the highest dose activity change, negative = inhibition, usual class: inhibitors. 76,000 compounds, 1.6% hits. AID 1347048, 2019; calls by dose curve; also: % is scaled to controls: 0 for no effect and ±100 for the full control effect; nearly all actives have a fitted effect of over 60% in size
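Compound pre-incubated 30 min at room temperature on GloSensor-loaded HEK293 cells stably carrying hNpr1 and the pGS-40F cGMP biosensor. Stimulation uses hNppA at 0.1 nM final; luminescence is taken at baseline and 20 min post-agonist.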
HEK cytotox = Cytotoxic Profiling in HEK 293 Cell Line of Diverse Libraries Using Quantitative High-Throughput Screening; HEK 293 viability, ATP luminescence (CellTiter-Glo), 48-72 h; Potency, µM (titrated, usually from 115 µM), for inactives: at the top dose activity change, negative = cytotoxicity, hits mostly inhibitors; 94,000 compounds, 6.6% hits; AID 1345083, 2018; also: % is scaled to controls: 0 for no effect and ±100 for the full control effect; nearly all actives have a fitted effect of over 60% in size
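Viability of HEK 293 cells, plated at 250 cells/well, was judged by cellular ATP after compound treatment for 48 or 72 hr. Luminescence was imaged 10 min after CellTiter-Glo addition at room temperature.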
GPT2 inhibitor = Primary qHTS assay for inhibitors of Glutamate pyruvate transaminase 2 (GPT2). Alanine aminotransferase 2 (Homo sapiens), Q8TD30. Potency, µM (highest dose often 57.7 µM), for the others: top-dose activity change, negative = inhibition, usual class: inhibitors. 100,000 compounds, 0.25% hits. Recombinant GPT2, coupled pyruvate oxidase/HRP Amplex Red fluorescence. AID 1671188, 2021; also: % is scaled to controls: 0 for no effect and ±100 for the full control effect; nearly all actives have a fitted effect of over 60% in size
Target sequence (Q8TD30 whole entry, looked up): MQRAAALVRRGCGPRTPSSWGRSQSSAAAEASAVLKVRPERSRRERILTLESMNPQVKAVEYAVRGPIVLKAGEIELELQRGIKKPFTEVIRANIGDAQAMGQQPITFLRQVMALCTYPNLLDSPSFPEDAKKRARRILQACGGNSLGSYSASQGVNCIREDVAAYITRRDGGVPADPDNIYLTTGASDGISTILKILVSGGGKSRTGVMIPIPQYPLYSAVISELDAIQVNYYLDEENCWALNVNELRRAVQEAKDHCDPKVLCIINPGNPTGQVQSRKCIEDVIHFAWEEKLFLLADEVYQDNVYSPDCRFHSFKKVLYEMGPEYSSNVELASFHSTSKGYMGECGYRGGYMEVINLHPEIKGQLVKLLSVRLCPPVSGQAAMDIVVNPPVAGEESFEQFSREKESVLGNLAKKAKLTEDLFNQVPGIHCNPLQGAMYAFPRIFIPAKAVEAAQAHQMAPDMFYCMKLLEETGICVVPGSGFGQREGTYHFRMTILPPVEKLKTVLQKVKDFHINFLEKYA
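Inhibition is scored from Amplex Red fluorescence generated when pyruvate oxidase and HRP act on pyruvate released by GPT2. Reactions contain 10ng/uL enzyme, 250uM a-KG and 2mM L-alanine and run 30 min at room temperature.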
3T3 cytotox = Cytotoxic Profiling in NIH 3T3 Cell Line of Diverse Libraries Using Quantitative High-Throughput Screening | NIH 3T3 viability, CellTiter-Glo ATP luminescence, 48-72 h | Potency, µM (series often up to 96.7 µM), without a hit: at the highest dose activity change, negative = cytotoxicity, hits mostly inhibitors | 94,000 compounds, 4.3% hits | AID 1345082, 2018; also: % is scaled to controls: 0 for no effect and ±100 for the full control effect; nearly all actives have a fitted effect of over 55% in size
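Cytotoxicity is measured as loss of cellular ATP: NIH 3T3 cells (400/well) are exposed to compound for 48 or 72 hr at 37 °C, then CellTiter-Glo luminescence is imaged after 10 min at room temperature.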
FLuc SDR -ATP = Firefly luciferase (FLuc-C-HiBiT) SDR gain of signal screen - without ATP. shares compounds with FLuc inh-1. Purified FLuc-C-HiBiT, Nano-Glo HiBiT luminescence, no ATP. Potency, µM (titrated, usually from 32.7 µM), for the others: at the top dose activation (signal gain), usual class: activators. 1,300 compounds, 7.8% hits; also: nearly all actives have a fitted effect of over 55% in size
FLuc SDR ATP = Firefly luciferase (FLuc-C-HiBiT) SDR gain of signal screen - plus ATP; shares compounds with FLuc inh-1; purified FLuc-C-HiBiT + ATP, HiBiT complementation luminescence; Potency, µM (doses to about 32.7 µM), without a hit: at the top dose activation (gain of signal), usual class: activators; 1,300 compounds, 8.7% hits;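 also: signal reports ligand binding via conformational change of the enzyme rather than luciferase catalysis; % of control where 0% means no effect; nearly all actives have a fitted effect of over 55% in size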
FLuc inh-2 = Firefly luciferase (FLuc-C-HiBiT) enzymatic inhibition screen - Functional assay; shares compounds with FLuc inh-1; purified FLuc-C-HiBiT enzyme, luciferin luminescence; Potency, µM (top dose mostly 32.7 µM), without a hit: top-dose activity change, negative = inhibition, most hits filed as inhibitors; 1,300 compounds, 42% hits; also: % is scaled to controls: 0 for no effect and ±100 for the full control effect; nearly all actives have a fitted effect of over 70% in size
Active calls of the source: *; i = inactive; ? = inconclusive; . = no result given; [ ] = remark or other dose. Unless noted, calls follow the shape of the dose curve; as a rule, active = well fitted curve in the direction sought with a large enough effect; inconclusive = small, poorly fitted or top-dose-only effect, or another doubt; inactive = no such curve, though single readings can be large; an effect the other way counts as inactive or inconclusive. Potency is read from the fitted curve at half-maximal effect.

SMILES	FLuc inh-1	NPR1 antag	HEK cytotox	GPT2 inhibitor	3T3 cytotox	FLuc SDR -ATP	FLuc SDR ATP	FLuc inh-2
Cc1ccc(C(=O)Nc2ccc(-c3nc4ccccc4s3)c(O)c2)c(C)c1	.	.	.	.	.	14.1%	9.4%	0.0%
Cc1ccsc1C(=O)N1C[C@@H]2CCCN3CCC[C@@H]([C@H]23)[C@H]1CCCC(=O)N1CCOCC1	i	-4.5%	8.2%	1.9%	i	.	.	.
Cc1ccccc1-c1noc(-c2ccc(N3CCCC3)c([N+](=O)[O-])c2)n1	.	.	.	.	.	22.3%	?	?
CCCn1nc(C)cc1CN(C)C(=O)c1ccc2c(c1)C(O)CCCCCN2CCOC (stereo not given)	i	0.6%	-25.5%	i	?	.	.	.
O=C1c2cnc(-c3cccc(CO)c3)nc2OCCN1c1cccc(C(F)(F)F)c1	11.2µM*	?	?	2.2%[88.5 µM]	17.8µM*	16.3%[49.3 µM]	13.9%[49.3 µM]	?
COc1ccc(C2Cn3cnc(C(=O)N4CCC(C(=O)Nc5ccc(F)c(F)c5)CC4)c3CO2)cc1 (stereo not given)	i	-12.0%	-2.4%	-8.0%	-4.9%	.	.	.
COc1ccc(Cn2c(C3CCN(C(=O)COc4ccccc4)CC3)n[nH]c2=O)cc1	i	-4.6%	-6.4%	1.3%	?	.	.	.
CCOC(=O)c1ccc(NC(=O)N2Cc3[nH]cnc3C[C@H]2c2nc(-c3ccncc3)no2)cc1	i	-5.4%	-11.3%	i	?	.	.	.
Cc1cccc(CN2CCCC(c3nc(-c4cccnc4)no3)CCNC(=O)CC2)c1 (stereo not given)	i	-2.8%	?	-3.5%	?	.	.	.
CCOc1ccc2nc(N(Cc3cccnc3)C(=O)c3cccs3)sc2c1	.	.	.	.	.	10.1%	7.5%	-18.7%
Cc1cnc(C(=O)NC2CC(=O)N(Cc3cccc4ccccc34)C2)cn1 (stereo not given)	i	-0.7%	-0.3%	?	-22.9%	.	.	.
CC(C)c1nc2c(c(-c3ccc(O)cc3)n1)CN(Cc1ccccc1)CC2	i	2.0%	?	-7.6%	-26.5%	11.0%	6.8%	-4.7%
C=CCCC(=O)N1CCOc2c(O)cc(-c3nc4ccccc4s3)cc2C1	?	-25.7%	50.1µM*	-2.0%	?	12.3%	9.2%	-16.7%
O=C(Nc1nc2c(F)cccc2s1)c1ccc2c(c1)OCCO2	.	.	.	.	.	9.89µM*	?	0.495µM*
COc1ccc(CN2C[C@H](O)C[C@H]2c2nc(-c3ccc(OC)cc3)no2)cc1	11.2µM*	?	?	1.3%[88.5 µM]	-29.8%[174 µM]	-1.0%[49.3 µM]	1.3%[49.3 µM]	?
O=C(O)c1ccc(-c2nnc3ccc(NC(=O)C4CCC4)cn23)cc1	10µM*	1.8%	18.7%	i	-20.8%	?	?	?
CCc1noc(-c2nc(-c3ccc4c(c3)OCO4)no2)n1	10µM*	-25.9%	?	i	-19.2%	25.4%	19.4%	?
O=C(c1ccccc1)N(C1CC1)C1CCOC2(CCNCC2)C1 (stereo not given)	i	-1.5%	-7.4%	0.5%	-9.9%	.	.	.
O=C(c1cccs1)N1CC[C@H]2COC(=O)N2c2cc(F)ccc2C1	i	5.9%[70.6 µM]	-9.8%[172 µM]	-15.8%[88.5 µM]	-14.5%[174 µM]	.	.	.
O=C(c1ccc2ncccc2c1)N1CCOC(c2ccc(Cl)c(Cl)c2)C1 (stereo not given)	i	?	?	i	?	.	.	.
O=C(Nc1cccc(F)c1)Nc1cccc(-c2ccc(N3CCCCC3)nn2)c1	0.398µM*	7.94µM*	?	i	31.6µM*	9.89µM*	?	0.989µM*
CN1CCN(c2ccc(-c3cc4c(ccn4C)c(C(=O)NCCC(N)=O)n3)cc2)CC1	7.08µM*	-3.5%[70.6 µM]	70.8µM*	1.9%[88.5 µM]	79.4µM*	26.2%[49.3 µM]	17.2%[49.3 µM]	14.3µM*
CC(=O)N1CCC(NC2(Cc3cc(C(C)(C)O)on3)COC2)CC1	i	7.2%[70.6 µM]	i	1.0%[88.5 µM]	i	.	.	.
Cc1ncc(CC(=O)NCc2ccc3[nH]c(-c4ccccc4F)c(C)c3c2)c(=O)[nH]1	12.6µM*	0.0%	?	i	?	17.8%	15.2%	?
COCc1nncn1C1CCN(S(=O)(=O)c2ccccc2Cl)CC1	i	4.2%	9.6%	i	3.3%	.	.	.
SMILES	FLuc inh-1	NPR1 antag	HEK cytotox	GPT2 inhibitor	3T3 cytotox	FLuc SDR -ATP	FLuc SDR ATP	FLuc inh-2
CCn1cc(S(=O)(=O)NCC2Cn3cccc3CN2Cc2ccccc2)cn1 (stereo not given)	i	-19.2%	?	i	?	.	.	.
COc1cccc(CNc2ccc(S(=O)(=O)Nc3nc4ccccc4s3)cc2)c1O	.	.	.	3.4%	.	.	.	.
COc1ccc(-c2nc3ccccc3s2)cc1NC(=O)c1ccc(C#N)cc1F	.	.	.	.	.	12.5%	9.0%	-0.8%
COc1ccnc2[nH]cc(C(=O)C(=O)N3CCN(C(=O)c4ccccc4)C[C@@H]3C)c12	.	.	.	i	.	.	.	.
O=C(c1ccccc1Br)N1CCN(c2cc(-c3cccs3)[nH]n2)CC1	i	-25.0%	?	-8.5%	?	.	.	.
O=C(O)c1ccnc(-c2ccnc(NCc3noc(C4CCCC4)n3)n2)c1	i	4.8%	i	i	-5.5%	.	.	.
COc1ccc(CC(=O)N[C@H]2[C@H](O)[C@H](O)C[C@@H]2c2ccc(OC)cc2)cc1	i	-0.1%[70.6 µM]	-2.7%[172 µM]	-7.6%[88.5 µM]	3.5%[138 µM]	.	.	.
CC(=O)N1CCN(C(=O)[C@@H]2Cc3cn(Cc4cc(C)on4)c4cccc(c34)[C@H](CC(C)C)N2)CC1	i	6.5%	i	-2.1%	-7.4%	.	.	.
